From PubChem BioAssay (NCATS)
Records with an inconclusive call do not appear. Values without a mark were called inactive. The source made the active and inactive calls. Calls come from the whole dose curve; as a rule, active = well fitted inhibition curve with a large enough effect; inconclusive = small, poorly fitted or top-dose-only effect; inactive = flat fitted curve, though single readings scatter.

target: Calcium and integrin-binding protein 1 (Homo sapiens) (UniProt Q99828); experiment: Primary qHTS for Identification of Calcium Integrin Binding Protein 1 (CIB1) Competitor (AID 1508620); conditions: CIB1-GST / FITC-alphaIIb peptide fluorescence polarization; series mostly up to 114 µM; activity change, negative = inhibition: at the top concentration; for activity change, negative = inhibition: top concentration of the series differs between compounds
Summary of the method: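 Fluorescence polarization competition: GST-tagged CIB1 (1 uM final) preincubated with compound 15 min at room temperature, then FITC-labelled alphaIIb peptide (100 nM final) added. After 15 min at room temperature, polarization read at Ex 480/Em 540.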
% is set by controls: 0 for no effect and ±100 for the full control effect; potency is the fitted concentration of half-maximal effect.

Sequence of Calcium and integrin-binding protein 1 (Homo sapiens) (Q99828 whole entry, looked up): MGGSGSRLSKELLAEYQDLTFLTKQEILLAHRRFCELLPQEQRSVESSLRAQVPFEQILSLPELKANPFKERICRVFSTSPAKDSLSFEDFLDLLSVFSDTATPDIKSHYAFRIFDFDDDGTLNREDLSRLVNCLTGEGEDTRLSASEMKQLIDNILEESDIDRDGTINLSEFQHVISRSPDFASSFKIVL

SMILES | activity change, negative = inhibition [%] | Potency
CN(C)c1cnc2c(O)ccc([S+](=O)([O-])Nc3ccccc3F)c2c1 | -24.4 | –
Cc1ccccc1-c1nc(NCc2ccc(-c3cccnc3)cc2)c2ccccc2n1 | 0.443 | –
COc1ccc(C2Nc3ccccc3C(=O)N2Cc2cccs2)cc1COc1c(C)cc(NC(C)=O)cc1C (configuration not stated) | 5.9 | –
CC(=O)Nc1sc2c(c1-c1nc3ccccc3o1)CCN(C(C)C)C2 | – | 50.1 µM (active)
Cc1cccc(-c2ccc3ncnc(N(C)Cc4ccco4)c3c2)c1 | 2.67 | –
FC(F)(F)c1ccccc1-c1nc2c(c(NCc3ccc(-c4cccnc4)cc3)n1)CCC2 | 2.02 | –
O=C(O)c1ccc2c(c1)C(=O)N([C@H](Cc1ccc([N+](=O)[O-])cc1)C(=O)O)C2=O | 0.168 | –
Cc1ccc(NS(=O)(=O)c2ccc3c(c2)CCC(=O)N3C)cc1Cl | -5.4 | –
CN(C)c1cccc(-c2nc(N3CCC(C(N)=O)CC3)ncc2F)c1 | 2.2 | –
O=C1NS(=O)(=O)c2cc(Br)ccc21 | 0.685 | –
Cn1nnnc1Sc1ncnc2scc(-c3ccc(N)cc3)c12 | 1.53 | –
O=C(O)c1ccc(O)c2ncc(N3CCCN(CCCc4ccncc4)CC3)cc12 | -7.37 | –
COc1ccc(-c2ccc3ncnc(NCc4ccc(C)o4)c3c2)cc1OC | 5.1 | –
C=CCNc1oc(C2CCCC2)nc1C#N | -3.27 | –
Cc1cc(-c2nnc3n2CCCCC3)c(C)n1-c1cccc2ccccc12 | -1.81 | –
CC1=C(C(=O)Nc2ccc(Cl)cc2)C(c2ccccc2Br)N=C(Nc2nc3ccccc3o2)N1 (configuration not stated) | 0.736 | –
O=S(=O)(c1ccc(F)cc1)N1CCN(S(=O)(=O)c2ccc3c(c2)OCCO3)CC1 | 4.69 | –
